This is one part of the list. The source made the active and inactive calls.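 Rule for the calls, unless noted: active = inhibition above the hit cutoff computed for the primary STAT3 screen (cut at about 44% in these data); inactive = the rest.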
Key:
[1] = biological target: Peroxisome proliferator-activated receptor gamma (Homo sapiens) (UniProt P37231); experiment: retested PPARg-SRC-2 recruitment enhancers – biochemical, HTS, confirmation (AID 1297; in the data active = activation above about 22%;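 note: 0% = vehicle alone and 100% = reference agonist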); details: biochemical SRC-2 recruitment by PPARgamma; at 8 µM; hits give high values
[2] = biological target: Peroxisome proliferator-activated receptor gamma (Homo sapiens) (UniProt P37231); experiment: retest of SRC-1 recruitment enhancers for PPARgamma – biochemical, confirmation (AID 1300; in the data active = activation above about 20%;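 note: 0% = vehicle wells and 100% = reference agonist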); details: PPARgamma–SRC-1 coactivator recruitment biochemical assay; at 8 µM; hits give high values
[3] = biological target: Peroxisome proliferator-activated receptor gamma (Homo sapiens) + Nuclear receptor coactivator 3 (Homo sapiens) (UniProt P37231+Q9Y6Q9); experiment: agonists promoting SRC-3 binding to PPARgamma – biochemical, confirmation (AID 1301; in the data active = activation above about 24%;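 note: 0% = vehicle wells and 100% = reference agonist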); details: biochemical PPARgamma-SRC-3 coactivator recruitment, agonist mode; at 8 µM; hits give high values
[4] = blockers of IL-6 STAT3 signaling – U3A cells, luciferase, luminescence, confirmation (AID 1265); details: IL-6 STAT3 luciferase reporter, at 5.7 µM, hits give high values, cell line lacks STAT1;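 note: 0% = IL-6 plus DMSO and 100% = IL-6 plus nifuroxazide control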
[5] = inhibition of TNF-alpha-driven NF-kB transcription – cell-based, HEK293T, luciferase, TNF-alpha stimulus, counter-screen for STAT3 inhibitor project, confirmation (AID 1308;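 active = inhibition above the mean of solvent-only control wells plus 3 SD, cutoff set per campaign, cut at about 13% in these data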;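 note: 0% = TNF-alpha with DMSO and 100% = TNF-alpha with MG high control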); details: HEK293T NF-kB luciferase reporter, TNF-alpha induced; at 5.7 µM; hits give high values
[6] = inhibition of STAT1-driven transcription – cell-based, NIH 3T3, luciferase luminescence, IFN-gamma, counter-screen for STAT3 inhibitor project, confirmation (AID 1317;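 active = inhibition above the mean plus 3 SD of solvent-only control wells, limit set per screening run, cut at about 16% in these data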;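 note: 0% = DMSO with IFN-gamma and 100% = nifuroxazide control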); details: NIH 3T3 STAT1-luciferase reporter, IFN-gamma induced, at 5.7 µM, hits give high values
[7] = VP16-driven transactivation reporter suppression – cell-based, luminescence, HEK293, counter-screen for COUP-TFII antagonist project (AID 687007; in the data active = inhibition above about 13%); details: HEK293 Gal4-VP16 luciferase reporter, at 8.5 µM, hits give high values
[8] = biological target: COUP transcription factor 2 (Homo sapiens) (UniProt P24468); experiment: retest of COUP-TFII reporter suppressors – cell-based, luciferase reporter, HEK293, triplicate, confirmation (AID 687008;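 active = mean inhibition over three repeats above a set limit taken from the earlier primary screen, cut at about 38% in these data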;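 note: 100% = cells given the luciferase reporter alone without the COUP-TF2 vector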); details: HEK293 NGFI-A luciferase reporter, luminescence; at 8.5 µM; hits give high values
[9] = biological target: Photoreceptor-specific nuclear receptor (Homo sapiens) (UniProt Q9Y5X4); experiment: retest of NR2E3-NCOR disrupting agonists – cell-based, luminescence, CHO-S two-hybrid, confirmation (AID 624378;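 active = average inhibition above a cutoff equal to the mean inhibition of all tested compounds plus one SD, cut at about 70% in these data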;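 note: 0% = DMSO in NR2E3 cells and 100% = DMSO in cells lacking NR2E3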); details: CHO-S mammalian two-hybrid NR2E3-NCOR, luciferase luminescence; at 3.98 µM; hits give high values
[10] = nonselective effects on VP16 transactivation – cell-based, luminescence, CHO-S, high throughput, counter-screen for NR2E3 agonist project, confirmation (AID 624379;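 active = mean inhibition above a cutoff equal to the average over all tested compounds plus one standard deviation, cut at about 70% in these data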;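 note: 0% = DMSO with VP16-transfected cells and 100% = DMSO with cells lacking VP16; higher means less reporter light so more repression of VP16 activity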); details: CHO-S GAL4-VP16 luciferase reporter, at 3.98 µM, hits give high values
[11] = biological target: Oxysterols receptor LXR-beta (Homo sapiens) (UniProt P55055); experiment: nonspecific reporter activation via LXR – cell-based, luminescence, HEK293, H. contortus campaign, counter-screen for hcDAF-12 agonist project, confirmation (AID 743027;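 active = mean percent activation of the reporter above a cutoff set as the average over tested compounds plus their standard deviation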); details: HEK293 Gal4-LXR tk-luc reporter, 24 h, at 6.8 µM, hits give high values, normalized: DMSO 0%, positive control 100%
[12] = test system: Nuclear hormone receptor DAF-12 (Haemonchus contortus); experiment: hcDAF-12 luciferase reporter activation, retest – cell-based, luminescence, HEK293, lit1-tk-luc, triplicate, confirmation (AID 743032;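 active = mean activation across triplicate tests above the threshold derived from the earlier primary screen, cut at about 5.5% in these data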;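 note: 0% = DMSO only wells and 100% = 3 µM Δ7-dafachronic acid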); details: HEK293 hcDAF-12 lit1-tk-luc reporter, at 6.8 µM, hits give high values, % of Δ7-dafachronic acid response
[13] = test system: DAF-12 nuclear receptor (Heterodera glycines), GAL4-LBD fusion; experiment: hgDAF-12 GAL4 fusion reporter activation, retest – cell-based, luminescence, HEK293, GAL4-LBD fusion, confirmation (AID 743050;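 active = mean activation over triplicate wells above the hit cutoff derived from the earlier primary screen, cut at about 11% in these data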;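 note: 0% = DMSO low control and 100% = 2 mM sodium butyrate high control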); details: HEK293 GAL4-hgDAF12 luciferase reporter, agonist mode; at 6.8 µM; hits give high values; percent of butyrate response
[14] = biological target: Oxysterols receptor LXR-beta (Homo sapiens) (UniProt P55055); experiment: nonspecific reporter activation via LXR – cell-based, luminescence, HEK293, H. glycines campaign, counter-screen for hgDAF-12 agonist project, confirmation (AID 743051;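 active = mean activation of the triplicate above a set limit carried over from the primary screen, none filed active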); details: HEK293 Gal4-LXR luciferase reporter, 24 h; at 6.8 µM; hits give high values
[15] = biological target: Nuclear receptor coactivator 1 (Homo sapiens) (UniProt Q15788); experiment: NCOA1 GAL4-fusion reporter inhibition – cell-based, luminescence, quadruplicate, confirmation (AID 588820;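 active = mean inhibition above 46.68%, the untreated control wells mean plus 3 SD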;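 note: 0% = DMSO wells and 100% = gossypol 36 µM treated wells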); details: HEK293 GAL4-SRC1 luciferase reporter, at 3.6 µM, hits give high values
[16] = repression of VP16-driven luciferase reporter – cell-based, luminescence, high throughput, counter-screen for SRC1 inhibitor project (AID 588824; in the data active = inhibition above about 25%); details: cell-based VP16 transactivation luciferase luminescence; at 3.6 µM; hits give high values
[17] = StAR promoter reporter inhibitors, counter-screen for LRH-1 inverse agonist project, cell-based, luminescence, high throughput (AID 651611; in the data active = inhibition above about 28%); details: StAR promoter luciferase reporter counterscreen, at 3.6 µM, hits give high values
[18] = biological target: Nuclear receptor subfamily 5 group A member 2 (Homo sapiens) (UniProt O00482); experiment: NR5A2 activity suppression in reporter cells – cell-based, luminescence, confirmation (AID 651613; in the data active = inhibition above about 42%;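 note: HEK293T cells co-transfected with LRH-1 and StAR promoter luciferase reporter; 0% = vehicle wells and 100% = parental cells lacking receptor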); details: cell-based LRH-1 luciferase reporter, inverse agonism; at 3.6 µM; hits give high values
[19] = biological target: Steroidogenic factor 1 (Homo sapiens) (UniProt Q13285); experiment: inverse agonism at SF1 nuclear receptor – cell-based, luminescence, high throughput, counter-screen for LRH-1 inverse agonist project (AID 651614; in the data active = inhibition above about 44%;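 note: cells cotransfected with StAR promoter reporter and SF1 expression vector; 0% = vehicle on cells with receptor and 100% = vehicle on cells lacking receptor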); details: cell-based SF1 luciferase reporter, at 3.6 µM, hits give high values
[20] = compounds suppressing VP16-driven luciferase signal – cell-based, luminescence, high throughput, counter-screen for LRH-1 inverse agonist project (AID 651615; in the data active = inhibition above about 33%); details: Gal4-VP16 luciferase reporter cells, at 3.6 µM, hits give high values
[21] = biological target: Galanin receptor type 2 (Homo sapiens) (UniProt O43603); experiment: blockers of human galanin receptor 2 – cell-based, confirmation (AID 866; in the data active = inhibition above about 27%;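 note: cells stimulated with galanin at about its EC80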); details: GALR2-expressing cells, antagonist mode, at 4 µM, hits give high values
[22] = nonspecific BLA reporter inhibition – CHO NFAT-bla cells, FRET readout, counter-screen for GALR2 antagonist project, confirmation (AID 867;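 active = inhibition above the mean inhibition across tested compounds plus 3 SD, cut at about 27% in these data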;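 note: 0% = 500 nM thapsigargin stimulated wells and 100% = unstimulated BSA only wells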); details: beta-lactamase FRET, thapsigargin-stimulated, at 4.2 µM, hits give high values
[23] = biological target: Neuropeptide Y receptor type 2 (Homo sapiens) (UniProt P49146); experiment: human Y2 receptor positive modulation or activation – cell-based, confirmation (AID 1539; in the data active = activation above about 33%); details: cell-based NPY-Y2 potentiator/agonist assay; at 3.6 µM; hits give high values
[24] = biological target: Neuropeptide Y receptor type 1 (Homo sapiens) (UniProt P25929); experiment: human Y1 receptor positive modulation or activation – cell-based, fluorescence, counter-screen for NPY-Y2 potentiator project (AID 1651; in the data active = activation above about 45%;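 note: cells stimulated with submaximal NPY then isoproterenol with phosphodiesterase inhibitor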); details: Y1 HEK293-CNG cells, membrane potential fluorescence; at 3.6 µM; hits give high values
[25] = biological target: Neuropeptide Y receptor type 1 (Homo sapiens) (UniProt P25929); experiment: human Y1 receptor agonism, CNGC membrane potential – cell-based, fluorescence, selectivity assay for NPY-Y2 potentiator project (AID 1702;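 active = activation above the mean of DMSO-only control wells plus 3 SD, cut at about 18% in these data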;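 note: cells stimulated with 1 µM isoproterenol plus the PDE inhibitor Ro 20-1724; 0% = isoproterenol with DMSO and no NPY and 100% = 40 nM NPY; Y1 agonists lower the membrane potential dye signal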); details: HEK293 Y1-CNGC, at 3.6 µM, hits give high values
[26] = blockers of isoproterenol-driven CNG channel signal – cell-based, HEK293-CNG parental, membrane potential fluorescence, counter-screen for NPY-Y2 potentiator project (AID 1703;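 active = inhibition above the control-well mean plus 3 SD of those wells, cut at about 22% in these data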;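 note: 0% = DMSO with isoproterenol and 100% = DMSO without isoproterenol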); details: isoproterenol cAMP, at 3.6 µM, hits give high values
[27] = biological target: Neuropeptide Y receptor type 2 (Homo sapiens) (UniProt P49146); experiment: agonism at human Y2 receptor without NPY – cell-based, fluorescence, counter-screen for NPY-Y2 potentiator project (AID 1710;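 active = activation above the mean of solvent-only control wells plus 3 SD, cut at about 10% in these data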;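 note: cells stimulated by isoproterenol with no NPY added so direct agonism is tested; 0% = DMSO with isoproterenol alone and 100% = NPY at EC100 plus isoproterenol; agonism lowers probe fluorescence through less cAMP and CNG channel opening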); details: HEK293 Y2/CNGC cells, membrane potential fluorescence, agonist mode; at 3.6 µM; hits give high values
[28] = suppression of KLF5 promoter-driven luciferase – DLD-1 cells, luminescence, confirmation (AID 1834;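 active = inhibition above a set limit taken from the earlier primary screen, cut at about 63% in these data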;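 note: 0% = DMSO wells and 100% = LY294002 at 200 µM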); details: DLD-1 KLF5 promoter firefly luciferase reporter, at 4 µM, hits give high values
[29] = IEC-6 intestinal cell killing – luminescence, triplicate, cytotoxicity control for KLF5 inhibitor project (AID 1905; in the data active = inhibition above about 23%;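 note: cells exposed to compounds for 48 hours before viability read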); details: IEC-6 rat intestinal cells, viability luminescence; at 4 µM; hits give high values
[30] = biological target: Oxytocin receptor (Homo sapiens) (UniProt P30559); experiment: oxytocin receptor activation, retest of hits – fluorescence, CHO-OTR cells, triplicate, confirmation (AID 434963;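 active = mean activation above about 20% derived from the earlier single-dose screen, limit read from the data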;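 note: peak over minimum fluorescence ratio per well during a 100 second FLIPR read; 0% = DMSO alone and 100% = oxytocin high control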); details: Fluo-8 calcium fluorescence, agonist, at 3 µM, hits give high values
[31] = biological target: Vasopressin V1a receptor (Homo sapiens) (UniProt P37288); experiment: activators of vasopressin V1R in CHO cells – cell-based, triplicate, fluorescence, counter-screen for OXTR agonist project (AID 434991;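 active = mean activation over triplicate exceeds the hit threshold set in the earlier primary screen, cut at about 20% in these data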;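 note: peak over basal fluorescence ratio within a 100 second read; 0% = DMSO alone and 100% = 3 nM vasopressin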); details: Fluo-8 calcium fluorescence, at 3 µM, hits give high values
[32] = biological target: Nuclear receptor coactivator 3 (Homo sapiens) (UniProt Q9Y6Q9); experiment: NCOA3 GAL4-fusion reporter inhibition – cell-based, luminescence, quadruplicate, confirmation (AID 588792;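 active = mean inhibition over 43.08%, the solvent-only control mean plus 3 SD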;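 note: 0% = DMSO treated cells and 100% = gossypol at 36 µM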); details: HEK293 GAL4-SRC3 luciferase reporter, at 3.6 µM, hits give high values
[33] = test system: transactivating tegument protein VP16 (Human herpesvirus 1), Gal4-VP16 luciferase reporter; experiment: repression of VP16-driven luciferase reporter – cell-based, luminescence, high throughput, counter-screen for SRC3 inhibitor project (AID 588794; in the data active = inhibition above about 30%); details: mammalian cells, at 3.6 µM, hits give high values
[34] = reduced OD of V66 E. coli with T4 gene 2 phage – absorbance, RecBCD inhibitor project, confirmation (AID 651982;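 active = mean inhibition over triplicates exceeding the hit threshold derived in the original primary screen, cut at about 11% in these data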); details: E. coli V66 + T4 2- phage, growth OD; at 11.9 µM; hits give high values
[35] = bacterial growth inhibition – absorbance, high throughput, counter-screen for RecBCD inhibitor project (AID 651983; in the data active = inhibition above about 20%;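 note: E. coli strain V66 grown with compound alone and no phage infection; 0% = bacteria with DMSO vehicle only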); details: E. coli viability, absorbance (OD) growth; at 11.9 µM; hits give high values
[36] = reduced optical density, T4-challenged addAB+ bacteria – absorbance, E. coli V3065, T4 phage, counter-screen for RecBCD inhibitor project, confirmation (AID 651984;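 active = mean inhibition above the solvent-only control wells' mean plus 3 SD, cut at about 22% in these data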;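 note: higher means less bacterial growth from phage killing when AddAB is blocked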); details: E. coli expressing H. pylori AddAB + T4 phage, OD growth; at 11.9 µM; hits give high values; gene 2 mutant T4, recBCD-deleted host

Chain of Peroxisome proliferator-activated receptor gamma (Homo sapiens) (P37231 whole entry, looked up): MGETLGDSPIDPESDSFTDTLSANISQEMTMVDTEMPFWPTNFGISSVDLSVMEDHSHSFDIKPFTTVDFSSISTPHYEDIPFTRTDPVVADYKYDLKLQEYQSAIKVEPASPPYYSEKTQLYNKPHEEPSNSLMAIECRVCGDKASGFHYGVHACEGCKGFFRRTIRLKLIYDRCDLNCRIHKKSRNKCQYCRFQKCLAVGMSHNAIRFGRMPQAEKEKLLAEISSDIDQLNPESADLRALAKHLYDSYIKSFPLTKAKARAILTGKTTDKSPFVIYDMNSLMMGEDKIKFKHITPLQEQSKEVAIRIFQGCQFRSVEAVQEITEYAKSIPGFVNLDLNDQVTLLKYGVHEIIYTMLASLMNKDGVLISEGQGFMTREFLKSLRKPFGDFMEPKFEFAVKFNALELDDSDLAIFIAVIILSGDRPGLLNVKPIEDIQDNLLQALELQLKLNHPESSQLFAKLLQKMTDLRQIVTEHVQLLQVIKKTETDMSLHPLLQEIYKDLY
Chain of COUP transcription factor 2 (Homo sapiens) (P24468 whole entry, looked up): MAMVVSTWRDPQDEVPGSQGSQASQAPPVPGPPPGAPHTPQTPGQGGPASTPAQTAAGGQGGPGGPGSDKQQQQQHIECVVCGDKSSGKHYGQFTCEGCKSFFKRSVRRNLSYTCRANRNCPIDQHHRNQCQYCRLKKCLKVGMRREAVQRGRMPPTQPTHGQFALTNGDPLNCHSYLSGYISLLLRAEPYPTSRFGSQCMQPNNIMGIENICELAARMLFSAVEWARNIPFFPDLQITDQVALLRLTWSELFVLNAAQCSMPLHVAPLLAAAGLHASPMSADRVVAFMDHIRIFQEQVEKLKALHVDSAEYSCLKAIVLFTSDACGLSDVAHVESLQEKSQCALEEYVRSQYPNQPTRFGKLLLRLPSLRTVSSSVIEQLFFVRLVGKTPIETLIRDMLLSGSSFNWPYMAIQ
Chain of Oxysterols receptor LXR-beta (Homo sapiens) (P55055 whole entry, looked up, the tested form may be a part): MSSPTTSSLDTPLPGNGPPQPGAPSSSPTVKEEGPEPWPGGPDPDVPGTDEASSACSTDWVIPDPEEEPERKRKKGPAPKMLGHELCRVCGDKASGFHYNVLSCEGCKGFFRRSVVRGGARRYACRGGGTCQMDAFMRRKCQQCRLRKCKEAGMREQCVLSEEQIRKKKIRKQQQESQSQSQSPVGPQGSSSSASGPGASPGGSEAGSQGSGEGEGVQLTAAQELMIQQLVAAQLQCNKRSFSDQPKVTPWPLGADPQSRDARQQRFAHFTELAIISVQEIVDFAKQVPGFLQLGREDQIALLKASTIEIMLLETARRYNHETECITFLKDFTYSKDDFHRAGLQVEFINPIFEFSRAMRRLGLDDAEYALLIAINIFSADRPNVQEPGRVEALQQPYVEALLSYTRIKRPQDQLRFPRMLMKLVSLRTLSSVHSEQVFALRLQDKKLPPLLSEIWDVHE
Chain of Photoreceptor-specific nuclear receptor (Homo sapiens) (Q9Y5X4 whole entry, looked up): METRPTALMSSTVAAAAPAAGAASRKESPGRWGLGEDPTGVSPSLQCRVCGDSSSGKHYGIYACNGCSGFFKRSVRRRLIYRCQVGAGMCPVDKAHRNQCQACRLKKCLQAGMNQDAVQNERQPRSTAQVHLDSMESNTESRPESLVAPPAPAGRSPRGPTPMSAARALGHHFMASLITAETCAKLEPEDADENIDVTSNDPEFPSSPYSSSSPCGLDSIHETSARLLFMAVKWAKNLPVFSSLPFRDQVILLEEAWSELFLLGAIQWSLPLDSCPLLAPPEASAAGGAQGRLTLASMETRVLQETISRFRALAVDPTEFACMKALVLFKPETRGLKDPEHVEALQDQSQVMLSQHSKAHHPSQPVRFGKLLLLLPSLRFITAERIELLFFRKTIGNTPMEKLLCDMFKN
Chain of Nuclear receptor coactivator 1 (Homo sapiens) (Q15788 whole entry, looked up, the tested form may be a part): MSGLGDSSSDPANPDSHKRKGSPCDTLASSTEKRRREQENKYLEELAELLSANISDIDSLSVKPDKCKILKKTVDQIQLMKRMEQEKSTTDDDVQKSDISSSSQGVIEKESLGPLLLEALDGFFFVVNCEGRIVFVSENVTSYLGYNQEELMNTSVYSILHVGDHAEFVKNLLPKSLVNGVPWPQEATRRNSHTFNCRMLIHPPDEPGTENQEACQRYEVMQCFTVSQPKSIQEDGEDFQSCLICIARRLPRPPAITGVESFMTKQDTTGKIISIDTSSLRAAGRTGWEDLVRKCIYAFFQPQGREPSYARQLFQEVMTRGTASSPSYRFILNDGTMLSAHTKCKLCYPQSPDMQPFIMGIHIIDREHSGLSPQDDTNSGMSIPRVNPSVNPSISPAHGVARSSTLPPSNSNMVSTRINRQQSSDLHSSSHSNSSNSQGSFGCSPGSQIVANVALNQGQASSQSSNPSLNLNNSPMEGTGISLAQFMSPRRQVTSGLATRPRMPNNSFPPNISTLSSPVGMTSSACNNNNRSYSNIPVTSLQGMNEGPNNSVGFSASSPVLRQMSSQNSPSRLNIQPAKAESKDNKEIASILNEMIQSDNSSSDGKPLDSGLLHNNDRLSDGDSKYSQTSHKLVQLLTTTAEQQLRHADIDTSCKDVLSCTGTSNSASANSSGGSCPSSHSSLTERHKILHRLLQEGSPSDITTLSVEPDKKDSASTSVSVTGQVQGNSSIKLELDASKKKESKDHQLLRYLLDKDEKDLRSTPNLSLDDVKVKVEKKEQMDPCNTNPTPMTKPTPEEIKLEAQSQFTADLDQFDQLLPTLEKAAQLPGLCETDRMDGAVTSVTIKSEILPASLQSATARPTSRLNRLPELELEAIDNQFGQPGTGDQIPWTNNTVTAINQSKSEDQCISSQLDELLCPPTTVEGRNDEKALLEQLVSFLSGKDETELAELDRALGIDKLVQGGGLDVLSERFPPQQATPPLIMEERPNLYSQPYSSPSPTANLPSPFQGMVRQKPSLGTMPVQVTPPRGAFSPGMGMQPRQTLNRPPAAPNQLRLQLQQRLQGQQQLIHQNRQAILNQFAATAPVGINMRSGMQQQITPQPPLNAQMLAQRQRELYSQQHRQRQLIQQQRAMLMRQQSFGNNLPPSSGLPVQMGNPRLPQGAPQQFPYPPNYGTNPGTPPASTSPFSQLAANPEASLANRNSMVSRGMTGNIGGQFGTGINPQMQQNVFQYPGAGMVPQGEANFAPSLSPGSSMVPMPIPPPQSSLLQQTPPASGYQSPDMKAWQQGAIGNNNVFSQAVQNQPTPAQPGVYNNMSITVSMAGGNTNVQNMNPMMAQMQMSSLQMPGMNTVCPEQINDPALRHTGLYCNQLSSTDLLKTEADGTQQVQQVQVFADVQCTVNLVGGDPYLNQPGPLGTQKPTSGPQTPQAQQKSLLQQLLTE
Chain of Neuropeptide Y receptor type 2 (Homo sapiens) (P49146 whole entry, looked up): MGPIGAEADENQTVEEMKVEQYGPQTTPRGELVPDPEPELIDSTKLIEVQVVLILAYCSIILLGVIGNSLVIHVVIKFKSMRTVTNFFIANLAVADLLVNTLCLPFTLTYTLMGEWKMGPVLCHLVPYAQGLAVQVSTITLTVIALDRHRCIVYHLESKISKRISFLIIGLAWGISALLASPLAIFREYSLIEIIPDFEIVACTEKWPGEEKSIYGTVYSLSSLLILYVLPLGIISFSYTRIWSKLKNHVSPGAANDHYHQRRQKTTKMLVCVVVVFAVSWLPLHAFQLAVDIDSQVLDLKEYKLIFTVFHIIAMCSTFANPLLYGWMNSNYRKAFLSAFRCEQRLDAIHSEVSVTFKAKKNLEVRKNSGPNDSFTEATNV
Chain of Nuclear receptor subfamily 5 group A member 2 (Homo sapiens) (O00482 whole entry, looked up): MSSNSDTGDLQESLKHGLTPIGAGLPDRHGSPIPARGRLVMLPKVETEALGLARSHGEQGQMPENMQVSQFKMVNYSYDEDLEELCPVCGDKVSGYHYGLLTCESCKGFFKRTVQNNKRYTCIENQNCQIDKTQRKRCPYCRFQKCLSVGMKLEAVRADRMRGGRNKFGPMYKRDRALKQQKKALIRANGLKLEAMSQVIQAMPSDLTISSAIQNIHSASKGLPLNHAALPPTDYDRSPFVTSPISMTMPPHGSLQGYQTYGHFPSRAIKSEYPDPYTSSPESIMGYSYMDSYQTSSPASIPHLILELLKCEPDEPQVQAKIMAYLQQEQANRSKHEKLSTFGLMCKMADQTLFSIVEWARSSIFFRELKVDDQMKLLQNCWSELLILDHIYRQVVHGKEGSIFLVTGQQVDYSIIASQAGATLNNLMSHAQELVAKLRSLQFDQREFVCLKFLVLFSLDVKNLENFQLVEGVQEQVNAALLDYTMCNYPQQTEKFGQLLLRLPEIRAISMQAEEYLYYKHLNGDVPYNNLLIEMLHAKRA
Chain of Steroidogenic factor 1 (Homo sapiens) (Q13285 whole entry, looked up, the tested form may be a part): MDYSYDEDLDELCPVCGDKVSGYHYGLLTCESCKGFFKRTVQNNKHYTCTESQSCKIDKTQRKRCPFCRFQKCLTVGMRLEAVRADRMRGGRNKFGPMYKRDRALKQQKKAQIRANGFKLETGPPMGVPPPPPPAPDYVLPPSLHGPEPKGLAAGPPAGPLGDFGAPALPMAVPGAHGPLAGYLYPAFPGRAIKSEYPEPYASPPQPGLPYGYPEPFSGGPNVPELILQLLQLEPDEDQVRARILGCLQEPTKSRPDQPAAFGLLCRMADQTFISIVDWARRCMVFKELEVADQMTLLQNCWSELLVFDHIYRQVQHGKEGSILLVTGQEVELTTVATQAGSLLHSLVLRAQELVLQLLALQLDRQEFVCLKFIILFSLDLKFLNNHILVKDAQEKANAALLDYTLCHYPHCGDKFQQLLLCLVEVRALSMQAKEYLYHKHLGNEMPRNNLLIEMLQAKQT
Chain of Neuropeptide Y receptor type 1 (Homo sapiens) (P25929 whole entry, looked up): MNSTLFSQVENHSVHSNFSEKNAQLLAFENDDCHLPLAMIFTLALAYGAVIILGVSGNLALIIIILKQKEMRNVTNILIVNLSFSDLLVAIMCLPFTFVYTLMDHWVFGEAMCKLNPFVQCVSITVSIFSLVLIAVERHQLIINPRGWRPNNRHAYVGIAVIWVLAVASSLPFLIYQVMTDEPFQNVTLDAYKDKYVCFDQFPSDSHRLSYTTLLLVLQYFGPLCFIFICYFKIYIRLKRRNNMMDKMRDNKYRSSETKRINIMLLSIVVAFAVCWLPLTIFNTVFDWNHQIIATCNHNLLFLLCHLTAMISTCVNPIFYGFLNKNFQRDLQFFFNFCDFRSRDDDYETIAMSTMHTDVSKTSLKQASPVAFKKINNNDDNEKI

Cn1c(=O)cc(SCC(=O)N2CCN(C(=O)c3ccco3)CC2)c2ccccc21
inactive: activation [2] 12.7% | activation [3] 17.9%
active: activation [1] 22.2%

O=C(Nc1cccc(S(=O)(=O)Nc2ccc(Cl)cc2)c1)c1ccc2c(c1)OCCO2
active: inhibition [4] 55.6% | inhibition [5] 15.4% | inhibition [6] 17.7% | inhibition [8] 42.2%
inactive: inhibition [7] -4.16%

COc1ccccc1Oc1ccc(S(=O)(=O)Nc2cccnc2)cc1
inactive: inhibition [4] 33% | inhibition [5] 5.8% | inhibition [6] 8.77%
active: inhibition [9] 95.5% | inhibition [10] 75.8%

CCc1ccc2oc(-c3ccc(N)cc3)nc2c1
active: inhibition [5] 13.1% | activation [12] 10.2% | activation [13] 18.3%
inactive: inhibition [4] 36.1% | inhibition [6] -84.8% | activation [11] 1.54% | activation [14] 1.35%

CC(C)CC(=O)N/C(N)=N/c1nc2ccccc2s1
active: activation [12] 5.93%
inactive: inhibition [4] 6.93% | inhibition [5] -39.6% | inhibition [6] -138% | activation [11] 1.25%

CN(Cc1cccnc1)C(=O)c1cc(COc2ccc3ncccc3c2)on1
active: inhibition [4] 75.9% | inhibition [5] 25.1% | inhibition [6] 27.1% | inhibition [16] 26.4% | inhibition [9] 89.1% | inhibition [10] 78.8% | inhibition [8] 59%
inactive: inhibition [15] -14.7% | inhibition [7] 0.64%

Cc1nc(-c2ccccc2)sc1-c1nc(-c2ccccc2)ncc1S(=O)(=O)c1ccccc1
inactive: activation [3] 22.7%
active: activation [1] 48.5% | activation [2] 29.3%

Cc1ccc(NC(=O)CN(C)CC(=O)Nc2cccc(F)c2)cc1[N+](=O)[O-]
active: inhibition [5] 13% | inhibition [6] 19.3% | inhibition [9] 74.5% | inhibition [10] 86.7% | inhibition [8] 51.8%
inactive: inhibition [4] 35.9% | inhibition [7] 1.63%

CCCOC(=O)c1[nH]c2c(c1C)C(=O)CC(c1cc(OC)c(OC)c(OC)c1)C2 (stereo unspecified)
active: inhibition [4] 61% | inhibition [5] 29% | inhibition [6] 25.8% | inhibition [9] 73.9% | inhibition [17] 29% | inhibition [18] 54.7% | inhibition [19] 54.1% | inhibition [20] 41% | inhibition [8] 49.6%
inactive: inhibition [10] 65% | inhibition [7] 6.54%

COc1cccc(-c2nc3cc(C)ccc3o2)c1
inactive: inhibition [4] 1.5% | inhibition [5] -23.8% | inhibition [6] -109% | activation [11] 2.33%
active: activation [12] 16.7%

O=C(NC(Nc1nc2ccc([N+](=O)[O-])cc2s1)(C(F)(F)F)C(F)(F)F)c1ccccc1
active: inhibition [21] 99.4% | inhibition [22] 69.4% | activation [27] 22.1% | inhibition [28] 83.7% | inhibition [29] 90.4% | inhibition [32] 69.1% | inhibition [33] 84.5% | inhibition [16] 84.3% | inhibition [9] 98.5% | inhibition [10] 93.3% | inhibition [17] 82.9% | inhibition [18] 105% | inhibition [19] 93.3% | inhibition [20] 86.8% | inhibition [8] 65.9%
inactive: activation [23] 30.6% | activation [24] -2.54% | activation [25] -9.19% | inhibition [26] -2.45% | activation [30] 13% | activation [31] 8.96% | inhibition [15] 38.7% | inhibition [34] 8% | inhibition [35] 10.7% | inhibition [36] 11.3% | inhibition [7] 6.94%

From PubChem BioAssay
